HT1080-NT tox: kills 2HG-producing HT-1080-NT fibrosarcoma cells | Potency, µM (doses to about 46.1 µM), for inactives: top-dose activity, negative = less viability, hits mostly cytotoxic | HT-1080-NT fibrosarcoma viability, CellTiter-Glo ATP luminescence, 48 h | 360,000 tested, 1.6% active;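 also: NT is the 2HG producing partner of a matched IDH1 knockdown line; potency is read from the fitted curve at half-maximal effect; 0% = DMSO-treated cells and -100% = media-only wells without cells; nearly all actives have a fitted effect of over 55% in size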
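Read-out is CellTiter-Glo luminescence after 10 minutes at room temperature, following 48 hours' compound treatment of HT-1080-NT cells (750 cells/well, RPMI, 5% FBS, 37 degrees C).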
ALOX12 inh: ALOX12 (human) lipoxygenase inhibition | P18054 | purified 12hLO, xylenol orange hydroperoxide absorbance | Potency, µM (titrated, usually from 108 µM), without a hit: at the highest dose activity change, negative = inhibition, most hits filed as inhibitors | 580,000 tested, 1.1% active; also: potency is read from the fitted curve at half-maximal effect
Target sequence (P18054 whole entry, looked up): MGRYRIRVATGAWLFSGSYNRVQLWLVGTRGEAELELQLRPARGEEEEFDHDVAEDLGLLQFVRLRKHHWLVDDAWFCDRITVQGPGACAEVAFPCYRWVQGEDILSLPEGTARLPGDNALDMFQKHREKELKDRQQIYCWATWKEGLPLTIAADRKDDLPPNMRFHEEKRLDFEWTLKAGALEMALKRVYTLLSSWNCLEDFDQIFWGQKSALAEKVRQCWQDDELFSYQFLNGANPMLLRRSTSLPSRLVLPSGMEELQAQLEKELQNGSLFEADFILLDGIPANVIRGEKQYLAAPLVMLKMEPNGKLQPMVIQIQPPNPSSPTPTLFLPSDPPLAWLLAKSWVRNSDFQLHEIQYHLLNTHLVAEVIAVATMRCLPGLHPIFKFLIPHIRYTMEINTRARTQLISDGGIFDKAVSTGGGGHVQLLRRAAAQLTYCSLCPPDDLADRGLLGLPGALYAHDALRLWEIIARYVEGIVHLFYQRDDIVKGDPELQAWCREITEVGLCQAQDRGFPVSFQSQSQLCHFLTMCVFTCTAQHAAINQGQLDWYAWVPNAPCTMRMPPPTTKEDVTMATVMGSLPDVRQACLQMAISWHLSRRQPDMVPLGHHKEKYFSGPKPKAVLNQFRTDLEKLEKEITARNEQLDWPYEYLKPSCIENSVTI
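Purified human 12hLO (150 nM final) in 25 mM Hepes, 0.01% Triton X-100, pH 7.0 was preincubated 15 min at room temperature with compound. Then 40 uM arachidonic acid was added, 30 min. Hydroperoxide was read by Fe-XO absorbance ratio 573/405 nm.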
TDP1 cell noCPT: qHTS for Inhibitors of human tyrosyl-DNA phosphodiesterase 1 (TDP1): qHTS in cells in absence of CPT; 420,000 tested, 15% active; DT40 Tdp1-/- hTDP1 cells, no CPT, ATP luminescence, 48 h; Potency, µM (series often up to 46.2 µM), for inactives: top-dose activity change, negative = growth inhibition, most hits filed as inhibitors; AID 686978, 2013; also: potency is read from the fitted curve at half-maximal effect; nearly all actives have a fitted effect of over 55% in size
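Stably hTDP1-transfected Tdp1-null chicken DT40 cells were treated with library compounds minus camptothecin and grown for at least 48 hr at 37 °C, after which cellular ATP was quantified by luminescence.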
HT1080 IDH1KD tx: HT-1080 IDH1 knockdown cell toxicity (counter line); 360,000 tested, 2% active; HT-1080 IDH1 knockdown viability, ATP luminescence, 48 h; Potency, µM (titrated, usually from 46.1 µM), for the others: top-dose activity, negative = toxicity, actives largely listed as cytotoxic;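 also: potency is read from the fitted curve at half-maximal effect; 0% = DMSO wells and -100% = cell-free medium wells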
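Luminescent ATP read-out (CellTiter-Glo, 10 min at room temperature) after 48 h compound exposure at 37 °C gave viability of IDH1-knockdown HT-1080 cells. Activity was normalised to DMSO and cell-free wells, then fitted as concentration-response curves.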
TDP1 cell CPT: growth inhibition of DT40 Tdp1-/-;hTDP1 cells with camptothecin (screen for TDP1 inhibitors) | 420,000 tested, 12% active | AID 686979 | Potency, µM (titrated, usually from 46.2 µM), for inactives: top-dose activity change, negative = growth inhibition, most hits filed as inhibitors | chicken DT40 Tdp1-/-;hTDP1 cells + 20 nM CPT, ATP luminescence, 48 h; also: potency is read from the fitted curve at half-maximal effect; nearly all actives have a fitted effect of over 55% in size
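Cell growth measured by CellTiter-Glo luminescence after a minimum 48 h, 37 C compound exposure with 20 nM CPT in Tdp1-knockout DT40 cells stably expressing hTDP1, seeded 400/well; qHTS titration format.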
IL1B secr inh: blocks inflammasome-driven IL-1 beta release; THP-1 LPS/ATP IL-1B secretion, AlphaLISA, 16 h; active compounds read low; activity change, % at 57.5 µM; 360,000 tested, 4.7% active; AID 743279; in the data active = activity change below about -50%; inconclusive = mostly about -30% to -49%
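THP-1 cells pretreated 1 hr with compounds (up to 57.5 uM final), then stimulated with LPS (250 ng/mL final) plus ATP (1.25 mM final); secreted IL-1B measured by AlphaLISA after 16 hr, decreased signal indicating inhibition.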
Starred values were filed as active, the others as inactive; ! = not active in a repeat; [ ] = another dose, or the depositor's remark. Only a selection was taken, and hits are over-represented in it overall. Unless noted, calls follow the shape of the dose curve; as a rule, active = well fitted curve in the direction sought with a large enough effect; inconclusive = small, poorly fitted or top-dose-only effect, or another doubt; inactive = no such curve, though single readings can be large; an effect the other way counts as inactive or inconclusive. Unless noted, % is scaled to controls: 0 for no effect and ±100 for the full control effect.

For Cc1ccc(-c2nn(-c3ccccc3)cc2/C=N/O)cc1 the results were HT1080-NT tox inconclusive, ALOX12 inh -18.6%, TDP1 cell noCPT -12.9%, HT1080 IDH1KD tx inconclusive, TDP1 cell CPT 20.6% and IL1B secr inh -80.6*.
`COC(=O)CC1(C(=O)OC)Oc2ccc(Br)cc2C(=O)N1c1cccc(Cl)c1Cl` (stereo not drawn) gave HT1080-NT tox 20.6µM*, ALOX12 inh 5.9%, TDP1 cell noCPT 6.51µM*, HT1080 IDH1KD tx inconclusive, TDP1 cell CPT 3.66µM* and IL1B secr inh 19.0.
For CCOc1ccc(NC(=S)NNc2ccnc3cc(Cl)ccc23)cc1 the results were HT1080-NT tox inconclusive, ALOX12 inh inconclusive, TDP1 cell noCPT 13µM*, HT1080 IDH1KD tx inconclusive, TDP1 cell CPT inconclusive and IL1B secr inh -88.9*.
O=C(O)c1ccc(N=NNc2cccc([N+](=O)[O-])c2)cc1 was read as HT1080-NT tox 1.9%, ALOX12 inh -16.9%, TDP1 cell noCPT inconclusive, HT1080 IDH1KD tx -14.8%, TDP1 cell CPT 1.3% and IL1B secr inh -1.8.
COCCNc1oc(-c2ccc(S(=O)(=O)N3CCC(C)CC3)cc2)nc1C#N was read as ALOX12 inh 2.7%.
For CC1(C)Cc2c(c(N3CCOCC3)nc3sc(C(N)=O)c(N)c23)CO1 the results were HT1080-NT tox -18.5%, ALOX12 inh -25.5%, TDP1 cell noCPT inconclusive, HT1080 IDH1KD tx -3.8%, TDP1 cell CPT 8.5% and IL1B secr inh -15.0.
O=C(NC1CCCC1)c1c[nH]c2ccc(S(=O)(=O)Nc3cccc(C(F)(F)F)c3)cc2c1=O was read as ALOX12 inh inconclusive, TDP1 cell noCPT 20.6µM* and TDP1 cell CPT inconclusive.
For OC(c1ccccc1)(c1nc(-c2ccc(Cl)cc2)cs1)C(F)(F)F (stereo not drawn) the results were HT1080-NT tox 16.4µM*, ALOX12 inh inconclusive, TDP1 cell noCPT inconclusive, HT1080 IDH1KD tx inconclusive, TDP1 cell CPT inconclusive and IL1B secr inh 0.7.
`Cc1ccc(C)c(CS(=O)(=O)Cc2noc(C(C)(C)C)n2)c1` gave ALOX12 inh 9.1%.
`COC(=O)COc1ccc(S(=O)(=O)NCc2ccncc2)cc1` gave HT1080-NT tox -1.6%, ALOX12 inh -12.2%[57.4 µM], TDP1 cell noCPT 9.2µM*, HT1080 IDH1KD tx -1.2%, TDP1 cell CPT 4.11µM* and IL1B secr inh 76.7.
`Cc1cnc(CCNS(=O)(=O)c2cn(C)cn2)n1C1CC1` gave ALOX12 inh 60.9%.
CCN(C(=O)C(C)Cl)C1CCCCC1 (stereo not drawn) was read as ALOX12 inh -0.4%.
For Clc1cc(Br)ccc1OCCCNCc1ccccc1 the results were HT1080-NT tox 23.1µM*, ALOX12 inh inconclusive, TDP1 cell noCPT inconclusive, HT1080 IDH1KD tx inconclusive, TDP1 cell CPT 20.6µM* and IL1B secr inh -100.6*.
COC(=O)[C@@]12C[C@@H](CC(=O)NCc3ccc(OC)c(OC)c3)C(=O)N(CCc3ccc(OC)c(OC)c3)C1=CCC(C)(C)C2 was read as HT1080-NT tox -23.7%, ALOX12 inh 9.7%, TDP1 cell noCPT 14.6µM*, HT1080 IDH1KD tx 2.9%, TDP1 cell CPT 16.4µM* and IL1B secr inh -27.9.
Screening Cc1[nH]c2ccccc2c1/C=C/c1nc2ccccc2c(=O)[nH]1 returned HT1080-NT tox inconclusive, ALOX12 inh inconclusive, TDP1 cell noCPT 10.3µM*, HT1080 IDH1KD tx 16.4µM*, TDP1 cell CPT inconclusive and IL1B secr inh -103.4*.
Screening CC(C)c1ccc(OCCN)cc1 returned ALOX12 inh 3.5%.
COc1ccc(S(=O)(=O)N(CCc2ccccc2)CC(=O)N/N=C/c2ccc3c(c2)OCO3)cc1 was read as HT1080-NT tox -2.8%, ALOX12 inh -9.7%, TDP1 cell noCPT inconclusive, HT1080 IDH1KD tx 3.5%, TDP1 cell CPT inconclusive and IL1B secr inh -0.9.
Cc1ccnc(N2C3CCC2CC(O)(c2ccccc2)C3)n1 (stereo not drawn) was read as HT1080-NT tox 4.5%, ALOX12 inh -3.1%, TDP1 cell noCPT 3.9%, HT1080 IDH1KD tx 2.1%, TDP1 cell CPT 10.0% and IL1B secr inh 12.6.
Cc1ccc(C)c(Sc2ccc(NC(=O)/C=C/c3cccs3)cc2)c1 was read as ALOX12 inh -0.9%.
Screening Cc1ccc(N2CCN(C(=O)Nc3cccc([N+](=O)[O-])c3)CC2C)cc1 (stereo not drawn) returned HT1080-NT tox -7.8%, ALOX12 inh -0.6%, TDP1 cell noCPT inconclusive, HT1080 IDH1KD tx -9.5%, TDP1 cell CPT -8.0% and IL1B secr inh -70.8*.
`Cc1cc(C)c2cc(C(=O)N3CCCCC3)[nH]c2c1C` gave ALOX12 inh -40.0%.
CCOc1ccc(/C=C2\SC(=S)N(C)C2=O)cc1OC was read as HT1080-NT tox 18.1%, ALOX12 inh 0.0%, TDP1 cell noCPT -0.4%, HT1080 IDH1KD tx 18.0%, TDP1 cell CPT 2.8% and IL1B secr inh 8.5.
Cn1c(=O)c2c(nc(N/N=C/c3ccc(OC(=O)c4ccco4)cc3)n2Cc2ccccc2Cl)n(C)c1=O was read as HT1080-NT tox -4.0%, TDP1 cell noCPT 8.2µM*, HT1080 IDH1KD tx 1.1%, TDP1 cell CPT 6.51µM* and IL1B secr inh 38.2.
For Cc1ccc(CNC(=S)Nc2ccc3c(c2)c(=O)n(C)n3Cc2cccc(C(F)(F)F)c2)cc1 the results were HT1080-NT tox inconclusive, ALOX12 inh 17.8µM*, TDP1 cell noCPT 14.6µM*, HT1080 IDH1KD tx inconclusive, TDP1 cell CPT 25.9µM* and IL1B secr inh -17.9.
Screening COc1ccccc1Cc1c(C2CCCCC2)nc2ccc(Br)cn12 returned HT1080-NT tox inconclusive, ALOX12 inh inconclusive, TDP1 cell noCPT 6.51µM*, HT1080 IDH1KD tx inconclusive, TDP1 cell CPT 8.2µM* and IL1B secr inh 0.0.
`Cc1ccccc1NC(=O)C(Sc1ccccc1)c1ccccc1` (stereo not drawn) gave ALOX12 inh -3.2%.
Screening CCOC(=O)CSc1nc2ccc(Nc3nc(N4CCOCC4)nc(N4CCOCC4)n3)cc2s1 returned HT1080-NT tox 2.9%, ALOX12 inh -13.1%, TDP1 cell noCPT 20.6µM*, HT1080 IDH1KD tx inconclusive, TDP1 cell CPT inconclusive and IL1B secr inh 17.1.

Bioassay records: PubChem, National Center for Advancing Translational Sciences (NCATS)
